The test system of assay [1] is AAK1. The arrangement: species or system human, MV4-11 + K-562 + COLO205 + SK-N-BE2 + OVCAR-8. As to conditions: read-out: apparent Kd, n = 1.
Assay [2] has as its system BMP2K. Further details: species or system human, MV4-11 + K-562 + COLO205 + SK-N-BE2 + OVCAR-8. As to conditions: read-out: apparent Kd, n = 1.
Assay [3] deals with CLK4. The arrangement: species or system human, MV4-11 + K-562 + COLO205 + SK-N-BE2 + OVCAR-8. Particulars: read-out: apparent Kd, n = 1.
The test system of assay [4] is CSNK2A1;CSNK2A3. Further details: species or system human, MV4-11 + K-562 + COLO205 + SK-N-BE2 + OVCAR-8. Particulars: read-out: apparent Kd, n = 1.
The test system of assay [5] is CSNK2A2. Further details: species or system human, MV4-11 + K-562 + COLO205 + SK-N-BE2 + OVCAR-8. Particulars: read-out: apparent Kd, n = 1.
Assay [6] has as its system GAK. Further details: species or system human, MV4-11 + K-562 + COLO205 + SK-N-BE2 + OVCAR-8. As to conditions: read-out: apparent Kd, n = 1.
For assay [7], the system named is NUAK1. Further details: species or system human, MV4-11 + K-562 + COLO205 + SK-N-BE2 + OVCAR-8. Particulars: read-out: apparent Kd, n = 1.
The target of assay [8] is Q6ZSR9 (human, UniProt Q6ZSR9). Further details: species or system MV4-11 + K-562 + COLO205 + SK-N-BE2 + OVCAR-8. Particulars: read-out: apparent Kd, n = 1.
Chain of Q6ZSR9 (Q6ZSR9 whole entry, looked up): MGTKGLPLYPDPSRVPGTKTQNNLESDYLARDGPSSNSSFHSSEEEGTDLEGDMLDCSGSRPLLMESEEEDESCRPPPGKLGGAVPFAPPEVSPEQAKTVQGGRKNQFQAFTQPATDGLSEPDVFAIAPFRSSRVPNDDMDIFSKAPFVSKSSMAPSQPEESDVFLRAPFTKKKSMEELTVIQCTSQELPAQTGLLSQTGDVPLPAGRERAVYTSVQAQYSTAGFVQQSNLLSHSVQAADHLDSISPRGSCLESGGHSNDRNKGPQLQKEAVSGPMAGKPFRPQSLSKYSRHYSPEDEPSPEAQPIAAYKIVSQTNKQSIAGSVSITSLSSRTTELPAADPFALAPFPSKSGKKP
The subject of assay [9] is SIK2. The arrangement: species or system human, MV4-11 + K-562 + COLO205 + SK-N-BE2 + OVCAR-8. As to conditions: read-out: apparent Kd, n = 1.
The test system of assay [10] is MELK. The arrangement: species or system human, MV4-11 + K-562 + COLO205 + SK-N-BE2 + OVCAR-8. As to conditions: read-out: apparent Kd, n = 1.
The subject of assay [11] is GSK3A. Further details: species or system human, MV4-11 + K-562 + COLO205 + SK-N-BE2 + OVCAR-8. As to conditions: read-out: apparent Kd; compound concentrations: 100 nM and 1000 nM (sheet 'Samples'), CATDS: 3.3017253821498199E-2; n = 1.
For assay [12], the system named is GSK3B. The arrangement: species or system human, MV4-11 + K-562 + COLO205 + SK-N-BE2 + OVCAR-8. As to conditions: read-out: apparent Kd, compound concentrations: 100 nM and 1000 nM (sheet 'Samples'), n = 1.
Assay [13] concerns PAK4. The arrangement: species or system human, MV4-11 + K-562 + COLO205 + SK-N-BE2 + OVCAR-8. As to conditions: read-out: apparent Kd; compound concentrations: 100 nM and 1000 nM (sheet 'Samples'), CATDS: 2.65611791576283E-2; n = 1.
The test system of assay [14] is RET. Further details: species or system human, MV4-11 + K-562 + COLO205 + SK-N-BE2 + OVCAR-8. Particulars: read-out: apparent Kd; compound concentrations: 100 nM and 1000 nM (sheet 'Samples'), CATDS: 3.1274331482211301E-2; n = 1.
Assay [15] concerns PKN1. Further details: species or system human, MV4-11 + K-562 + COLO205 + SK-N-BE2 + OVCAR-8. Particulars: read-out: apparent Kd; compound concentrations: 100 nM and 1000 nM (sheet 'Samples'), CATDS: 2.9664861147502199E-2; n = 1.
For assay [16], the system named is PRKAG1. The arrangement: species or system human, MV4-11 + K-562 + COLO205 + SK-N-BE2 + OVCAR-8. As to conditions: read-out: apparent Kd; compound concentrations: 100 nM and 1000 nM (sheet 'Samples'), CATDS: 1.9025331184012301E-2; n = 1.
The test system of assay [17] is FLT4. Further details: species or system human, MV4-11 + K-562 + COLO205 + SK-N-BE2 + OVCAR-8. As to conditions: read-out: apparent Kd; compound concentrations: 100 nM and 1000 nM (sheet 'Samples'), CATDS: 8.0295198966638101E-2; n = 1.
Where [18] appears, read: compound concentrations:100 nM and 1000 nM (sheet 'Samples').

Like-named read-outs stand apart in the source and are kept apart here.

`CC(C)Oc1ccc2c(-c3ccnc(Nc4ccc(N5CCN(C)CC5)cc4)n3)cnn2n1` [GW696155X]: the potency estimated from few doses was 0.0354 µM in assay [1] (setting [18]); 0.344 µM in assay [2] (setting [18]); 1.57 µM in [3] (setting [18]); 0.416 µM in assay [4] (setting [18]); 0.201 µM in assay [5] (setting [18]); 0.454 µM in assay [6] (setting [18]). For the same compound, the potency estimated from few doses in assay [7] (setting [18]) is 1.03 µM; in [8] (setting [18]), 0.0396 µM; in assay [9] (setting [18]), 0.781 µM.
For the compound `CC(C)Nc1cc(-c2ccc3c(N)n[nH]c3c2)nc(N)n1` [GSK2221681A], the potency estimated from few doses in assay [1] (setting [18]) is 0.149 µM; in [2] (setting [18]), 0.947 µM; in assay [3] (setting [18]), 1.55 µM; in assay [10] (setting [18]), 1.13 µM; in assay [8] (setting [18]), 0.22 µM.
As for `CNCC#Cc1c(F)ccc2c1/C(=C/c1[nH]ccc1OC)C(=O)N2.Cl` [RO0281601-001], the potency estimated from few doses in [1] (compound concentrations: 100 nM and 1000 nM (sheet 'Samples'), CATDS: 7.8599709029845199E-2) was 0.0819 µM; in assay [2] (compound concentrations: 100 nM and 1000 nM (sheet 'Samples'), CATDS: 0.12287640268831), 0.0368 µM; in [4] (compound concentrations: 100 nM and 1000 nM (sheet 'Samples'), CATDS: 2.36611103564075E-2), 1.45 µM; in [5] (compound concentrations: 100 nM and 1000 nM (sheet 'Samples'), CATDS: 2.8196939656964501E-2), 0.832 µM; in assay [6] (compound concentrations: 100 nM and 1000 nM (sheet 'Samples'), CATDS: 2.4779459392996701E-2), 1.24 µM; in assay [11] it was 0.543 µM. Also, the potency estimated from few doses is 0.717 µM in [12] (CATDS: 2.9733635165772199E-2); 2.07 µM in assay [10] (compound concentrations: 100 nM and 1000 nM (sheet 'Samples'), CATDS: 2.1569826245294601E-2); 0.0227 µM in assay [7] (compound concentrations: 100 nM and 1000 nM (sheet 'Samples'), CATDS: 0.165743265872908); 0.993 µM in assay [13]; 0.0799 µM in assay [8] (compound concentrations: 100 nM and 1000 nM (sheet 'Samples'), CATDS: 7.9611520405697994E-2); 0.625 µM in assay [14]. Also, the potency estimated from few doses in assay [9] (compound concentrations: 100 nM and 1000 nM (sheet 'Samples'), CATDS: 2.5744963506260699E-2) is 1.09 µM.
For the compound `Cc1ccccc1C1=C(c2cn(C)c3ccccc23)C(=O)NC1=O` [RO0317612-000], in [1] (compound concentrations: 100 nM and 1000 nM (sheet 'Samples'), CATDS: 0.12392874635964), the potency estimated from few doses is 1.65 µM.
For `Cl.Cl.NCC(NC(=O)c1cc(-c2ccnc3[nH]ccc23)cs1)c1ccccc1.NCC(NC(=O)c1cc(-c2ccnc3[nH]ccc23)cs1)c1ccccc1` (stereo not shown) [GSK1229959A], the potency estimated from few doses is 0.0796 µM in assay [1] (compound concentrations: 100 nM and 1000 nM (sheet 'Samples'), CATDS: 3.6384638335370603E-2); 0.0971 µM in [2] (compound concentrations: 100 nM and 1000 nM (sheet 'Samples'), CATDS: 3.4118166315235399E-2); 1.24 µM in assay [3] (compound concentrations: 100 nM and 1000 nM (sheet 'Samples'), CATDS: 1.8316449367944E-2); 0.0755 µM in assay [6] (compound concentrations: 100 nM and 1000 nM (sheet 'Samples'), CATDS: 3.7046569699604799E-2); 1.17 µM in assay [12] (CATDS: 1.8491508517635601E-2); 0.155 µM in [15]. In addition, the potency estimated from few doses in assay [16] is 1.01 µM; in assay [8] (compound concentrations: 100 nM and 1000 nM (sheet 'Samples'), CATDS: 3.4885156977357598E-2) it was 0.0906 µM.
Take `Nc1nc(-c2ccc3c(N)n[nH]c3c2)cc(N2CCCC(NC(=O)c3ccccc3)C2)n1` (stereo not shown) [GSK2286775B]: the potency estimated from few doses is 0.826 µM in assay [1] (setting [18]) and 0.821 µM in [8] (setting [18]).
For the compound `COc1cc2ncn(-c3cc(OCc4ccccc4S(C)(=O)=O)c(C#N)s3)c2cc1OC` [GSK319347A], the potency estimated from few doses in [1] (compound concentrations: 100 nM and 1000 nM (sheet 'Samples'), CATDS: 0.12685242970353799) is 0.621 µM; in assay [2] (compound concentrations: 100 nM and 1000 nM (sheet 'Samples'), CATDS: 0.286498522791794), 0.177 µM; in [17], 1.72 µM; in [6] (compound concentrations: 100 nM and 1000 nM (sheet 'Samples'), CATDS: 8.54645100662135E-2), 1.45 µM; in assay [8] (compound concentrations: 100 nM and 1000 nM (sheet 'Samples'), CATDS: 0.124049531101547), 0.647 µM.

(Values after article PMC11062922 (Nature Chemical Biology, 2023).)
